eIF4H FP inh – inhibitors of RNA binding by human eIF4H; Q15056; eIF4H fluorescence polarization binding assay; inhibition, % at 35 µM; 0.94% of 290,000 active;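 further: calls also rest on retests at 20 µM and on dose response follow-up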
PERK inh – blocks human PERK kinase. inhibition, % at 5.6 µM. Q9NZJ5. CHO PERK-DD fusion, SEAP luminescence translation reporter. 0.17% of 220,000 active;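 active means inhibition above the mean inhibition of all tested compounds plus 3 SD, set separately per screening campaign, cut at about 2.9% in these data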;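 further: PERK kinase domain activated by AP20187 dimerizer at 100 nM; 0% = DMSO with dimerizer and 100% = rapamycin at 8.4 µM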
M18AAP inhibitor – PfM18AAP enzyme inhibition | AID 1822 | recombinant PfM18AAP, H-Glu-NHMec fluorogenic cleavage | 1.2% of 290,000 active | inhibition, % at 7.35 µM;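 active means inhibition above the campaign mean inhibition over all tested compounds plus 3 SD, cut at about 28% in these data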;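 further: 0% = plate median of test compound wells and 100% = 2 mM ZnCl2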
MLLE-PAM2 inh – inhibitors of microRNA-mediated deadenylation, human PABP1 MLLE binding. AID 588489. P11940. inhibition, % at 20 µM. GST-MLLE / FITC-PAM2 fluorescence polarization. 0.36% of 360,000 active; in the data active means inhibition above about 35%, passing the limit was not always enough;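 further: plate controls were DMSO wells with GST-MLLE for no effect and wells lacking GST-MLLE protein for full effect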
PABP FP inh – PABP-poly(A) binding inhibition; P11940; PABP-poly(A) RNA binding, fluorescence polarization; inhibition, % at 35 µM; 1% of 290,000 active; AID 2014;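 further: calls also rest on retests at 20 µM and on dose response follow-up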
eIF4E 4G PPI – inhibitors of eIF4E and eIF4G interaction in translation initiation; P63073+Q04637; TR-FRET eIF4E-eIF4GI(517-606) binding, 2 h; inhibition, % at 21.7 µM; 0.37% of 220,000 active;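 active means inhibition above about 30%, limit read from the data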;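 further: 0% = full FRET control wells and 100% = background wells lacking eIF4GI fragment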
An asterisk follows results filed as active. Rows were chosen to be rich in hits. Some 2.4% of all compounds tested hit in one or more screens of this group. Unless noted, how the calls were made is not given here.

For O=C(Nc1nnc(-c2ccccc2Cl)o1)c1cccnc1 the results were eIF4H FP inh 12, PERK inh 0, M18AAP inhibitor 30*, MLLE-PAM2 inh -4, PABP FP inh 9 and eIF4E 4G PPI 10.
For CC(C)Nc1nc(NCc2ccccc2)c2sccc2n1 the results were MLLE-PAM2 inh -9.
For Cc1cc(C)n(-c2nc3ccccc3nc2Nc2ccc(CC(=O)O)cc2)n1 the results were eIF4H FP inh 10, PERK inh 1, M18AAP inhibitor 4, MLLE-PAM2 inh -13, PABP FP inh 14 and eIF4E 4G PPI -3.
COc1cccc(-c2ccc3c(c2)O[C@@H](CN(C)Cc2cncnc2)[C@@H](C)CN([C@H](C)CO)S3(=O)=O)c1 was read as MLLE-PAM2 inh 19.
`O=C(CSc1nc2c(c(=O)n1-c1ccc(F)cc1)SCC2)NCc1ccco1` gave eIF4H FP inh 2, PERK inh -1, M18AAP inhibitor 5, MLLE-PAM2 inh 45*, PABP FP inh 8 and eIF4E 4G PPI -1.
`O=C(/C=C/c1ccco1)NC(=S)Nc1ccc(C(=O)O)cc1` gave eIF4H FP inh 97*, M18AAP inhibitor 29*, MLLE-PAM2 inh 14 and PABP FP inh 79*.
COc1cc(/C=C(\C#N)c2nc3ccccc3[nH]2)cc(OC)c1O was read as eIF4H FP inh inconclusive, PERK inh 0, M18AAP inhibitor 9, MLLE-PAM2 inh -131, PABP FP inh inconclusive and eIF4E 4G PPI 30*.
For C[C@H]1CN([C@@H](C)CO)C(=O)CCCn2nncc2CO[C@H]1CN(C)C(=O)C1CC1 the results were MLLE-PAM2 inh 1.
For CNC(=O)/C(C#N)=C\c1ccc(CNS(=O)(=O)c2ccc(Cl)cc2)o1 the results were eIF4H FP inh 3, PERK inh 1, M18AAP inhibitor -9, MLLE-PAM2 inh -109, PABP FP inh 62* and eIF4E 4G PPI 7.
Screening O=C(Oc1ccc(C(=S)N2CCOCC2)cc1)c1ccccc1F returned eIF4H FP inh -6, M18AAP inhibitor 29*, MLLE-PAM2 inh 15 and PABP FP inh -12.
For CCOC(=O)C1(C)CCN1C(=O)COc1ccc(C(C)(C)C)cc1 (stereo unspecified) the results were MLLE-PAM2 inh 6.
COc1ccc(CCNc2nc3ccccc3n3nnnc23)cc1OC was read as eIF4H FP inh inconclusive, PERK inh 0, M18AAP inhibitor 1, MLLE-PAM2 inh 21, PABP FP inh 120* and eIF4E 4G PPI 3.
O=C1/C(=C/c2ccco2)SC(=S)N1c1cccnc1 was read as eIF4H FP inh 92*, PERK inh 1, M18AAP inhibitor 21, MLLE-PAM2 inh -1, PABP FP inh 84* and eIF4E 4G PPI 55*.
Screening Oc1ccc(C=Nc2ccc3ncccc3c2)c(O)c1 returned eIF4H FP inh 81*, PERK inh 1, M18AAP inhibitor 16, PABP FP inh 62* and eIF4E 4G PPI 0.
Screening Cc1ccccc1NC(=O)CSc1nnc(C)c(=O)[nH]1 returned eIF4H FP inh -5, PERK inh 1, M18AAP inhibitor -4, MLLE-PAM2 inh 43*, PABP FP inh 4 and eIF4E 4G PPI -1.
Screening C/C(CC(=O)NCc1ccco1)=N\NC(=O)CC#N returned eIF4H FP inh 6, PERK inh 1, M18AAP inhibitor 30*, MLLE-PAM2 inh 2, PABP FP inh -5 and eIF4E 4G PPI 2.
For COc1ccc(-c2csc(NC(=O)c3ccco3)n2)cc1 the results were eIF4H FP inh 12, PERK inh 0, M18AAP inhibitor 2, MLLE-PAM2 inh -7, PABP FP inh 0 and eIF4E 4G PPI 5.
CCN(CC)C(=O)c1cccc(-c2csc(C(O)c3ccc(F)c(F)c3)n2)c1 (stereo unspecified) was read as MLLE-PAM2 inh -1.

Source: PubChem (several laboratories)
